KCNQ2 enhance = enhances the rat KCNQ2 potassium channel; B-score at 10 µM; actives 0.54% (n = 310,000); CHO-K1 KCNQ2, FluxOR thallium flux fluorescence; hits give high values;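 active = fluorescence ratio B-score at least 3 SD of library B-scores, with initial fluorescence B-score within 3 of them, cut at about 5.3 in these data; same plate scores as AID 2156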;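 note: B-score of peak minus minimum over baseline fluorescence ratio after K+ and Tl+ stimulus; positive B-score means potentiation of KCNQ2 with more thallium influx and brighter signal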
Target sequence (O88943 whole entry, looked up): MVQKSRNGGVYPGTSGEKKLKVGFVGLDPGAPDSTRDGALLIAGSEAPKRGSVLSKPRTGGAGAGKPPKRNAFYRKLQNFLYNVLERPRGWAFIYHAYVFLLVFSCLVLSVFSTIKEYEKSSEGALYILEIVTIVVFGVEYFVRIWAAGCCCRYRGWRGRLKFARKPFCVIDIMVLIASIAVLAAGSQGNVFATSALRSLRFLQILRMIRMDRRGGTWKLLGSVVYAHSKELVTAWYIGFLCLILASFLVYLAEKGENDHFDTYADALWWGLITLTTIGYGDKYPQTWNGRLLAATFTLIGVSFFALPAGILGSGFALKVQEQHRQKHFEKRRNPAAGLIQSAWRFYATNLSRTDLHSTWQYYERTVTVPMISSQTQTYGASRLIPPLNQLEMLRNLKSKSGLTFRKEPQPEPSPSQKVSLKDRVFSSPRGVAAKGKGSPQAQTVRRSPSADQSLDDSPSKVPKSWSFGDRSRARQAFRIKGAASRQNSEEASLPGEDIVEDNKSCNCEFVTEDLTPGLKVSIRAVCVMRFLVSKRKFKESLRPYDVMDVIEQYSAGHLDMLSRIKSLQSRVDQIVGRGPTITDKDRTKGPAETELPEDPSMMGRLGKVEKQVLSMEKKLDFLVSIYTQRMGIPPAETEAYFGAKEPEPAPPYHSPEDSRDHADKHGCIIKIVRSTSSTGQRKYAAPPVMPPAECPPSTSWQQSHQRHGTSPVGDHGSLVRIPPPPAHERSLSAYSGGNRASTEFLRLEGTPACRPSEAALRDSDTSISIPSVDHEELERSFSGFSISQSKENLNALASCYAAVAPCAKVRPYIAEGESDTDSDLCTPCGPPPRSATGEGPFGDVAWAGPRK
KCNQ2 block = inhibitors of rat KCNQ2 potassium channel | CHO-K1 KCNQ2, FluxOR thallium flux, 20 min; hits give low values | AID 2156 | B-score at 10 µM | O88943 | actives 1.1% (n = 310,000);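 active = fluorescence ratio B-score at most minus 3 library SDs, with starting brightness B-score within 2 library SDs, cut at about -5.5 in these data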
KCNQ2 block conf = confirmation of rat KCNQ2 potassium channel inhibitors | KCNQ2-expressing cells, thallium flux, inhibition; hits give low values | shares compounds with KCNQ2 block | AID 493025 | actives 57% (n = 1,000) | activity change, negative = inhibition, % at 10 µM
KCNQ1 spec = human KCNQ1 activity in KCNQ2 inhibitor specificity screen; shares compounds with KCNQ2 block; KCNQ1-expressing cells, FluxOR thallium flux fluorescence; hits give low values; activity change, negative = inhibition, % at 10 µM; actives 15% (n = 1,000); AID 493026;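 active = activity change at least 3 SD of negative controls below their mean in both duplicate wells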;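 note: CHO cells stably transfected with KCNQ1 and depolarized by potassium stimulus; peak minus minimum fluorescence over baseline after thallium addition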
CHO Tl ctr = counter-screen for KCNQ2 inhibitors: effect in parental CHO cells; shares compounds with KCNQ2 block; thallium flux counter-screen; hits give low values; activity change, % at 10 µM; actives 14% (n = 1,000); AID 493029
KCNQ2 inh confirm = blocks rat KCNQ2 current in automated patch clamp | shares compounds with KCNQ2 block | KCNQ2-expressing cells | calls only at 10 µM | actives 49% (n = 550)
A number is an active result; - = inactive; . = not tested or not shown; + = active, no number. Only some compounds are listed: those with a hit (about 1.6% of all), similar ones and a draw of the others. Unless noted, the rule behind the calls is not given here.

SMILES	KCNQ2 enhance	KCNQ2 block	KCNQ2 block conf	KCNQ1 spec	CHO Tl ctr	others
COc1ccccc1N1CCN(C(=O)c2cc3cc(C)ccc3[nH]2)CC1	-	-	.	.	.
Cc1cc(NC(=O)c2cc(-c3cccc(OCC(C)C)c3)nc3ccccc23)no1	-	-11.3	-20.5%	-	-	KCNQ2 inh confirm=-
CCC(=O)c1ccc(OCC(O)CN2CCN(S(=O)(=O)c3ccc(NC(C)=O)cc3)CC2)cc1 (centres undefined)	.	-	.	.	.
CCOC(=O)c1c(C)c(C(=O)NCCc2ccccc2)c(C)n1C	.	-	.	.	.
CCOC(=O)c1c(-c2ccc(C)cc2)csc1NC(=O)C1CCCO1 (centres undefined)	-	-	.	.	.
NS(=O)(=O)c1ccc(N=Nc2ccc(O)c3ncccc23)cc1	-	-	.	.	.
O=C1CCCCC1Sc1nnc(-c2ccc3c(c2)OCO3)o1 (centres undefined)	-	-	.	.	.
COc1ccccc1-c1cc(C(F)(F)F)nc(N2CCCCC2)n1	-	-9.7	-	-	-
COC(=O)Cc1ccc(NC(=S)NCCSc2ccc(Cl)cc2)cc1	.	-	.	.	.
COCn1ccnc1C(O)(c1ccc(OC)cc1)c1ccc(OC)cc1	-	-	.	.	.
CC(=O)Nc1ccccc1OCC(=O)NC(C)c1ccccc1 (centres undefined)	-	-	.	.	.
C/C(=C\C(=O)OCCCCCCCCC(=O)O)C[C@@H]1OC[C@H](C[C@@H]2O[C@H]2[C@@H](C)[C@H](C)O)[C@@H](O)[C@H]1O	.	-	.	.	.
COc1ccccc1C(=O)NNC1=C(C(=O)C(F)(F)F)CCC1	-	-	.	.	.
COc1cc([N+](=O)[O-])c(C(=O)N2CCOCC2)c([N+](=O)[O-])c1	.	-	.	.	.
O=C(Cc1ccccc1)Nc1nc(=O)c2ccccc2s1	-	-	.	.	.
COc1ccccc1NC(=O)CN(Cc1ccco1)C(=O)c1cccs1	.	-	.	.	.
CCSc1nnc(-c2cccc(S(=O)(=O)N(CC)CC)c2)n1Cc1ccccc1	-	-10.3	-	-	-
c1ccc(CN(Cc2cccs2)C(c2cccs2)c2nnnn2C2CCCC2)cc1 (centres undefined)	-	-8.2	-	-	-
O=C1c2ccccc2C(=O)N1CCC(c1ccc(F)cc1)c1ccco1 (centres undefined)	.	-	.	.	.
O=C(CSc1ccc(Cl)cc1)N1CCN(c2c(Cl)cccc2[N+](=O)[O-])CC1	-	-8.23	-	-	-
CCOC(=O)C1CCCN(C(=O)CSc2nccn2C)C1 (centres undefined)	.	-	.	.	.
COc1ccc(/C=C(/C(=O)c2cccs2)N2C=CC=CC2=C(C#N)C#N)cc1	-	-7.9	-42%	-	-	KCNQ2 inh confirm=-
Cc1ccn2c(=O)c(NC(=O)c3cccs3)c(C)nc2c1	-	-	.	.	.
c1ccc(N/N=C(\Cc2ncc[nH]2)c2ccccc2)cc1	.	-	.	.	.
COc1cccc(OC)c1C(=O)Nn1c(-c2cccs2)nc2ccccc2c1=O	-	-9.2	-	-	-
SMILES	KCNQ2 enhance	KCNQ2 block	KCNQ2 block conf	KCNQ1 spec	CHO Tl ctr	others
c1ccc2c(c1)Sc1ccccc1-n1cnnc1-2	.	-	.	.	.
Nc1n[nH]c(S(=O)(=O)CCCc2ccccc2)n1	.	-	.	.	.
CCCc1cc(C(=O)N(C2CCCCC2)C2CCCCC2)no1	-	-7.42	-	-	-
COc1ccc(C(=O)CCc2ccccc2)c(O)c1	.	-	.	.	.
C/C(=N\Nc1ccc([N+](=O)[O-])cc1)c1ccc(N)cc1	.	-	.	.	.
CC(C)(C)OC(=O)N1CCC[C@H]1c1nnc(SCc2ccccc2)o1	.	-	.	.	.
Cc1ccc(S(=O)(=O)N2CCC(=O)N(C(COCc3ccc(Cl)c(Cl)c3)Cc3ccccc3)CC2)cc1 (centres undefined)	.	-	.	.	.
Cc1ccc(F)cc1NC(=O)c1c(-c2ccccc2)noc1C	-	-8.14	-	-	-
Cc1sc(NC(=O)c2ccco2)c(C(c2cccnc2)N2CCN(c3ccc(F)cc3)CC2)c1C (centres undefined)	-	-10	-29%	-	-	KCNQ2 inh confirm=-
Cc1onc(-c2ccccc2)c1C(=O)Nc1ccncc1	-	-	.	.	.
O=C(O)c1ccc2nc(-c3ccco3)c(-c3ccco3)nc2c1	.	-	.	.	.
CCN(CC(=O)NCc1ccc(Cl)cc1)C(=O)c1oc2ccccc2c1C	-	-7	-19%	-	-	KCNQ2 inh confirm=+
NCC(O)COCCC12CC3CC(CC(C3)C1)C2 (centres undefined)	.	-	.	.	.
Cc1ccc(C)c(N=C2CCCN2Cc2ccccc2)c1C#N	-	-7.29	-	-	-
Cc1cc(Cl)cc(C)c1OCCNCc1ccccc1	-	-6.9	-	-	-
O=C(CN1C(=O)COc2ccc(S(=O)(=O)N3CCCC3)cc21)NC1CC1	.	-	.	.	.
S=c1[nH]c2ccc(Cl)cc2[nH]1	-	-	.	.	.
CC12CC(NC(=O)N1c1cccc(C(=O)N3CCN(c4ccccc4)CC3)c1)c1ccccc1O2 (centres undefined)	-	-7.3	-	-	-
O=C(CS(=O)c1ccc(Br)cc1)N1CCOCC1 (centres undefined)	-	-	.	.	.
Cc1ccc(SCc2nc(N)nc(Nc3ccccc3C)n2)c(C)c1	-	-	.	.	.
COc1cc(C(=O)NCC(c2cccs2)N2CCc3ccccc32)cc(OC)c1OC (centres undefined)	-	-8.7	-	-	-
O=[N+]([O-])c1ccc(Sc2cccc[n+]2[O-])c2nonc12	-	-14.6	-64.0%	-57.0%	-60.0%	KCNQ2 inh confirm=-
COc1ccc(OCC(=O)N2N=C(C)CC2(O)C(F)(F)F)cc1 (centres undefined)	.	-	.	.	.
CN1/C(=C\C(=O)Nc2cccc(Cl)c2)C(C)(C)c2ccccc21	-	-7.1	-20%	-	-	KCNQ2 inh confirm=-
O=C(NCCc1ccccc1)c1ccc2nc(-c3ccco3)c(-c3ccco3)nc2c1	-	-	.	.	.
SMILES	KCNQ2 enhance	KCNQ2 block	KCNQ2 block conf	KCNQ1 spec	CHO Tl ctr	others
COc1ccc(C2(C(=O)NCc3ccccc3Cl)CCOCC2)cc1OC	-	-	.	.	.
COCC(=O)NC1CCCCCC1	.	-	.	.	.
CSC(C1CCCC1)n1nnc2ccccc21 (centres undefined)	.	-	.	.	.
Cn1cnc([N+](=O)[O-])c1NC(C)(C)C	-	-	.	.	.
COc1ccc(-c2cc(C(=O)N3CC(C)CC(C)C3)c3ccccc3n2)cc1 (centres undefined)	-	-8.7	-35%	-	-	KCNQ2 inh confirm=+
O=C(c1cc(-c2ccccc2)nc2ccccc12)N1CCOCC1	.	-	.	.	.
Cc1ccsc1C(=O)OCC(=O)N(C)c1c(N)n(Cc2ccccc2)c(=O)[nH]c1=O	.	-	.	.	.
CCOc1cc(CNCCc2ccc(S(N)(=O)=O)cc2)cc(Cl)c1OCc1ccccc1	-	-9.4	-30%	-	-	KCNQ2 inh confirm=-
O=C(CN1CCN(CC(=O)Nc2ccccc2Cc2ccccc2)CC1)Nc1ccccc1Cl	.	-	.	.	.
O=C(NCC(=O)N(c1ccccc1)C(C(=O)NC1CCCCC1)c1cccnc1)c1ccco1 (centres undefined)	.	-	.	.	.
CC(C)(C)n1nnnc1C(c1ccccn1)N(Cc1ccccc1)Cc1ccc(Cl)cc1 (centres undefined)	-	-7.7	-28%	-	-	KCNQ2 inh confirm=-
CC(C)(C)NC(=O)CSc1nc(Cc2ccccc2)nc2ccccc12	.	-	.	.	.
CCOC(=O)CSc1ccc(C(=O)Nc2ccc(OC)cc2)cn1	.	-	.	.	.
CCCn1c(C)nc2c(c1=O)c1nc3ccccc3nc1n2CCC1=CCCCC1	.	-	.	.	.
COc1ccc(-n2cc(C#N)c(=O)n(Cc3ccc(F)cc3)c2=O)cc1	.	-	.	.	.
Cc1ccc(-n2nc3c(c2NC(=O)c2ccco2)CS(=O)C3)cc1 (centres undefined)	.	-	.	.	.

Bioassay records from PubChem.
